# Laboratory results: publication PMC5540273 (PLoS ONE, 2017)
# Experiments:
# Conditions in all cases: concentration: 1 μM, replicates: in singlicate; n = 1
# [1] = system: BMX
# [2] = system: BRAF
# [3] = system: T1, BRK
# T1 construct: gene PTK6
# [4] = system: BRSK1
# [5] = system: BRSK2
# [6] = system: BTK
# [7] = system: BUB1
# [8] = system: CAMK1B
# [9] = system: CAMK1D
# [10] = system: CAMK1G
# 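Further: KINOMEscan kinase panel screen.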
Compound,%Inh [1] [%],%Inh [2] [%],%Inh [3] [%],%Inh [4] [%],%Inh [5] [%],%Inh [6] [%],%Inh [7] [%],%Inh [8] [%],%Inh [9] [%],%Inh [10] [%]
CC(C)c1nc(-c2cccc(NS(=O)(=O)c3c(F)cccc3F)c2)c(-c2ccnc(Nc3ccc(N4CCOCC4)nc3)n2)s1.Cl [GSK1723980],94,100,96.4,16,37,41,93.1,13,32,2
CN(c1ccc(NC(=O)N2CCN(CCCN3CCOCC3)CC2)cc1)c1ccnc(Nc2ccc(CS(C)(=O)=O)cc2)n1.Cl [GW830899],0,0,27,83,25,0,0,0,5,0
O=C(Nc1c(F)cccc1F)c1cc(C(=O)c2ccccc2F)c[nH]1 [GSK1326180],18,0,11,0,0,0,31,33,13,6
CCOc1nccc(-c2c(-c3ccc(F)cc3)ncn2C2CCNCC2)n1 [SB-249175],12,5,0,0,11,34,27,31,0,1
COC(=O)Nc1nc2ccc(Oc3ccc(NC(=O)Nc4cc(C(F)(F)F)ccc4F)cc3)cc2[nH]1.Cl [GW654607],0,62,20,0,0,0,13,51,0,0
Cc1cc(-c2c(-c3ccc(F)cc3)ncn2CCCN2CCOCC2)nc(N)n1 [SB-222517],5,0,0,0,17,0,0,0,12,44
N#Cc1cnc2cc(-c3cnc(CNCCN4CCOCC4)s3)ccc2c1Nc1ccc(Oc2ccccc2)cc1 [GW664114],62,0,0,0,44,93.9,37,24,12,24
CC(C)(C)c1ccc(C(=O)Nc2cn3cc(-n4ccnc4)ccc3n2)cc1,0,19,15,31,0,0,7,0,6,7
N#CC1(c2cccc(C(=O)Nc3cccc(Oc4ccc5nc(NC(=O)C6CC6)sc5n4)c3)c2)CC1,0,99.9,18,13,0,6,0,0,2,0
Cc1ccc(NC(=O)c2cccc(N3CCCCC3)c2)cc1-c1ccc(C(=O)NCC2CC2)cc1 [GSK1917008],26,88,22,6,3,0,23,27,11,0
Cl.Cl.NCC(NC(=O)c1cc(-c2cccnc2)c(-c2ccnc3[nH]ccc23)s1)c1ccccc1 (centres unmarked) [GSK1323434],36,21,7,5,0,0,77,7,18,3
Cc1ccc(O)cc1Nc1ccnc2cc(-c3ccc(CN4CCCCC4)o3)ccc12 [GW557777],50,22,99.5,0,0,19,0,0,4,6
CN(c1ccc(F)c(NC(=O)c2cccc(OC(C)(C)C#N)c2Cl)c1)c1ccc2nc(NC(=O)C3CC3)sc2n1,0,94,0,4,0,22,34,0,0,2
NCCC(NC(=O)c1cc(Br)c(-c2ccnc3[nH]ccc23)s1)c1ccccc1.O=C(O)C(F)(F)F.O=C(O)C(F)(F)F (centres unmarked) [GSK1307810],25,0,34,1,19,24,68,52,34,21
Nc1ncnc2scc(-c3ccc(NC(=O)Cc4cc(F)ccc4F)cc3)c12.O=C(O)C(F)(F)F [SB-731254-M],0,4,6,2,38,0,0,0,11,15
COc1ccc(C)c(Nc2ccnc(Nc3ccc(-c4cnc[nH]4)cc3)n2)c1.Cl [GW784041],46,0,20,8,9,0,0,0,25,8
Cc1ccc(O)cc1Nc1ccnc2ccc(C(C)(C)C)cc12 [GW856805],19,63,91.4,5,20,0,30,29,28,0
Cl.N#CCc1ccc(Nc2nccc(Nc3ccc(Oc4ccccc4)cc3)n2)cc1 [GW639905],34,0,60,0,0,0,0,31,0,0
CNc1nccc(-c2ccc3c(N)n[nH]c3c2)n1 [GSK2206003],2,0,10,22,15,3,71,0,28,22
COc1cccc(NC(=O)NCCNc2ccnc(Nc3ccc(F)cc3)n2)c1 [GSK1379879],4,0,30,0,0,0,58,0,8,0
Cc1cccc(Nc2nc(NCCN)ncc2C(N)=O)c1 [GSK1292139],0,3,0,10,0,0,66,98.1,84,23
CN1CCN(Cc2ccc(NC(=O)Nc3ccc(N(C)c4ccnc(Nc5ccc(CS(C)(=O)=O)cc5)n4)cc3)cc2)CC1.Cl [GW827654],69,0,8,19,10,60,51,42,27,23

Compound,%Inh [1] [%],%Inh [2] [%],%Inh [3] [%],%Inh [4] [%],%Inh [5] [%],%Inh [6] [%],%Inh [7] [%],%Inh [8] [%],%Inh [9] [%],%Inh [10] [%]
Cl.Cl.NC(CNC(=O)c1cc(Br)c(-c2ccnc3[nH]ccc23)s1)c1ccccc1 (centres unmarked) [GSK1322949],5,0,0,50,40,0,77,34,63,27
Fc1cc(Cl)ccc1Nc1ccnc2cc(-c3ccc(CN4CCOCC4)o3)ccc12 [GW560109],35,39,86,13,0,46,25,24,0,0
Cc1ccc(C)c(NC(=O)Nc2ccc(C)c(-c3ccc(C(=O)Nc4ccncc4)cc3)c2)c1 [GSK1398473],0,62,25,0,0,0,4,27,13,0
COC(=O)Nc1nc2ccc(Oc3ccc(CC(=O)Nc4cc(C(F)(F)F)ccc4F)cc3)cc2[nH]1 [GW680903],16,45,20,1,0,0,63,30,0,0
Cc1ccc(-c2ccc3occ(-c4ccc(S(C)=O)cc4)c3c2)nn1 (centres unmarked),0,0,0,0,0,0,5,14,15,7
Cc1ccc(Nc2ccnc(Nc3ccc(C)c(F)c3)n2)cc1O.Cl [GW582868],12,50,50,0,0,0,44,34,0,0
COc1cc(Nc2ccnc3cc(-c4ccncc4)ccc23)cc(OC)c1OC.Cl [GW494610],37,60,19,0,9,90,42,2,0,9
CN(C)CCOc1ccc(-c2cc(-c3ccc(Cl)c(O)c3)c(-c3ccncc3)[nH]2)cc1.Cl.Cl [SB-684387],27,96.6,75,0,0,0,83,40,23,0
O=C(Nc1n[nH]c2nc(-c3ccccc3)ccc12)C1CC1 [SB-708999],9,4,0,54,37,40,0,35,0,79
CC(=O)Nc1cn2nc(Oc3cccc(NC(=O)c4cccc(C(F)(F)F)c4)c3)ccc2n1,25,99.7,92.1,0,0,4,0,0,24,0
Fc1cc(Cl)ccc1Nc1ccnc2cc(-c3ccc(CN4CCSCC4)o3)ccc12 [GW560106],20,2,92.3,0,0,37,38,10,11,0
CN(c1ccc(NC(=O)Nc2cccc(Cl)c2)cc1)c1ccnc(N)n1.Cl [GW830707],0,0,8,0,12,0,30,15,5,0
O=C(Nc1n[nH]c2cc(-c3cccs3)ccc12)C1CC1 [SB-731284],11,68,0,54,30,54,0,0,6,0
O=C1NC(=O)C(c2ccccc2Cl)=C1Nc1cccc(Cl)c1 [SB-342409],19,0,22,0,0,0,22,3,21,18
Cc1ccc(NC(=O)c2ccnc(N3CCCCC3)c2)cc1-c1ccc(C(=O)NCC2CC2)cc1 [GW775610],0,77,12,9,6,0,0,24,0,0
CSc1ccc(NC2=C(c3ccc(Cl)cc3)C(=O)NC2=O)cc1 [SB-317658],11,0,1,0,0,0,0,61,13,0
CCn1cnc2c(NCc3ccccc3)ncnc21 [SKF-96418],0,9,0,0,0,0,50,0,1,0
Nc1ncc(-c2cn[nH]c2)c2scc(-c3ccc4c(c3)CCN4C(=O)Cc3ccccc3)c12 [GSK2593067],31,0,96.1,0,0,0,11,0,11,19
COc1ccc(C2=C(Nc3cccc(O)c3)C(=O)NC2=O)cc1 [SB-390766],0,6,21,7,49,0,50,73,27,26
CN(c1ccc2c(c1)nc(NCc1ccccc1)n2C)c1ccnc(Nc2ccc(CS(C)(=O)=O)cc2)n1.Cl [GW811603],0,96.8,79,0,0,64,0,46,5,0
O=C(Nc1n[nH]c2nc(-c3ccccc3O)ccc12)C1CC1 [SB-711880],0,0,0,38,19,0,2,9,4,0
CCNC(=O)/C=C/c1n[nH]c2cc(Sc3ccccc3C(=O)NC)ccc12,18,11,15,38,24,0,48,9,22,20

Compound,%Inh [1] [%],%Inh [2] [%],%Inh [3] [%],%Inh [4] [%],%Inh [5] [%],%Inh [6] [%],%Inh [7] [%],%Inh [8] [%],%Inh [9] [%],%Inh [10] [%]
Cc1ccc(NC(=O)c2ccc(Cl)c(Cl)c2)cc1-c1ccc(C(=O)Nc2ccncc2)cc1 [GSK1398460],6,34,10,7,10,0,6,28,24,0
O=C(O)C(F)(F)F.O=c1[nH]ccc2nc(N[C@@H]3CCNC3)nc(Nc3cc(Cl)cc(Cl)c3)c12 [GSK2188764],27,0,5,19,8,0,99.2,100,97.9,72
COc1ccc(NC(=O)c2ccoc2)cc1-c1ccc(C(=O)NCC2CC2)cc1 [GW810437],3,0,0,0,4,0,2,19,0,9
Cc1cc(-c2ccnc(Nc3cccc(C#N)c3)n2)cc(C)c1O [GSK1440913],25,4,25,2,0,14,52,24,8,22
Cn1cc(-c2cnc(N)c3c(-c4ccc5c(c4)CCN5C(=O)Cc4ccccc4)csc23)cn1 [GSK2593074],57,0,92.2,0,7,0,0,0,11,0
O=C(Nc1n[nH]c2nc(-c3cccc(O)c3)ccc12)C1CC1 [SB-711805],4,46,0,53,17,0,0,0,19,0
COc1cc(Nc2nccc(N3CCC(NS(=O)(=O)c4ccc(NC(C)=O)cc4)CC3)n2)cc(OC)c1OC [GSK1379825],32,14,40,0,1,0,48,35,15,5
CS(=O)(=O)c1cccc(CNc2nc(Nc3ccc4c(c3)CCC(=O)N4)ncc2C(F)(F)F)c1,0,0,0,0,0,0,0,0,8,0
COc1cccc(CC(=O)N2CCc3cc(-c4cn(C)c5ncnc(N)c45)ccc32)c1 [GSK2608899],0,6,53,8,0,0,0,43,19,20
Nc1ncc(-c2ccc3nccc(-c4ccncc4)c3c2)cc1S(=O)(=O)N1CCCCC1 [GSK1693850],22,8,18,0,0,0,13,6,25,2
Cc1nn2c(=O)cc(N3CCO[C@H](C)C3)nc2n1Cc1cccc(Cl)c1Cl [GSK2373693],15,2,13,3,0,0,28,42,9,0
CCn1c(-c2nonc2N)nc2c(-c3ccccc3)ncc(OCCCN)c21.O=C(O)C(F)(F)F.O=C(O)C(F)(F)F [GSK260205],0,0,0,0,0,0,96.2,7,6,4
Cc1ccccc1CC(=O)N1CCc2cc(-c3cn(C)c4ncnc(N)c34)ccc21 [GSK2603346],2,0,71,0,0,0,10,0,13,19
COc1cc(Nc2nccc(N3CCC(NC(=O)Nc4ccc5c(c4)OCO5)C3)n2)cc(OC)c1OC (centres unmarked) [GSK1379766],0,12,0,0,0,0,43,34,19,9
CN(C)c1ncnc2nc[nH]c12 [SKF-31736],0,9,0,0,0,0,40,0,0,8
CC(C)c1nc(-c2ccc(F)c(NS(=O)(=O)c3c(F)cccc3F)c2)c(-c2ccnc(Nc3ccc(N4CCOCC4)nc3)n2)s1 [GSK1804250],90,99.9,94.8,14,0,90,92.7,31,26,4
CN(C)CCNS(=O)(=O)c1ccc(-c2ccnc3[nH]ccc23)cc1 [GSK977620],9,0,16,19,0,0,29,0,66,8
COc1cccc(-c2nc(-c3ccccc3)[nH]c2-c2ccncc2)c1 [SB-610250],0,74,16,0,0,0,95.6,0,5,0
Cl.O=C(Nc1ccc(Oc2ccc3[nH]c(NC(=O)c4ccco4)nc3c2)cc1)Nc1cc(C(F)(F)F)ccc1F [GW683134],1,69,0,0,0,0,30,29,0,0
Nc1cccc(-c2ccc3c(N)n[nH]c3c2)c1 [GSK2193613],5,0,8,58,51,0,21,21,25,4
Cn1cc(-c2ccc3c(c2)CCN3C(=O)Cc2cc(F)cc(F)c2F)c2c(N)ncnc21 [GSK2634140],11,0,22,6,0,0,9,7,28,0
